The results in this text go back to PubChem BioAssay AID2315 (National Center for Advancing Translational Sciences (NCATS), 2010).

Structures are written as SMILES. Hit rate of the full screen: of about 290,000 compounds, about 27,000 (9.3%) were called active. Cut-off read from the data, not from the text of the source: active = inhibition mostly above about 28% (no sharp cut-off); inactive = mostly below about 43%. The list comes from a sample in which actives are over-represented; it also holds similar structures and randomly drawn compounds.

A short description of the assay: A qHTS for Small Molecule Inhibitors of Shiga Toxin. Note: 0% is about no effect. The conditions noted are these: Vero cells, Shiga toxin protein synthesis inhibition reporter; at 38.7 µM, active compounds read high.
As to `Cn1c2ccc(F)cc2c2nnc(NN)nc21`, the inhibition is -15% (inactive).

Consider `Cn1c(=O)[nH]c(=O)c2c1nc(Br)n2CCCCSc1nc2ccccc2o1`, for which the inhibition was 39.4% (inactive).

Consider `O=C(Cn1nc(C(F)(F)F)c2c1CCC2)NCc1ccc(F)cc1`, for which the inhibition is -2.3% (inactive).

Take `CC1C(=O)Nc2ccc(S(=O)(=O)N3CCN(c4ccccc4F)CC3)cc2NC1=O` (stereo unspecified): the inhibition is -0.75% (inactive).

On to `Cc1cccc(N2C(=O)c3ccc(C(=O)Nc4cccc(C(=O)O)c4)cc3C2=O)c1`, for which the inhibition is 19% (inactive).

As to `COc1ccc(OCCCC(=O)NCCc2ccccc2)cc1`, the inhibition was -4.42% (inactive).

Turning to `Cc1cccc(-n2c(O)c(C=NC34CN5CN(CN(C5)C3)C4)c(=O)[nH]c2=O)c1`, the inhibition was 19.9% (inactive).

For the molecule `CNc1ccc(NC(C)=O)cc1[N+](=O)[O-]`, the inhibition is -5.19% (inactive).

On to `COc1ccc(NC(=O)c2sccc2SCC#N)cc1`, for which the inhibition was 52.8% (active).

Turning to `COc1ccc(S(=O)(=O)/N=C2\C=C(NS(=O)(=O)c3ccccc3)C(=O)c3ccccc32)cc1`, the inhibition is 61.3% (active).

`CC1CCCN(c2ccc(C(=O)NCCc3ccccc3)cn2)C1` (stereo unspecified): the inhibition was 78.5% (active).

Consider `CC(=O)Cc1nsc(NC(=O)c2ccc(COc3ccc(C)cc3)o2)n1`, for which the inhibition was -9.97% (inactive).

As for `O=C(COc1ccccc1)Nc1ccc(C(=O)N2CCCC2)cc1`, the inhibition was 9.15% (inactive).

Regarding `COc1ccc(-c2noc(C(C)NS(=O)(=O)c3ccc(NC(C)=O)cc3)n2)cc1` (stereo unspecified), the inhibition is -7.2% (inactive).

As to `COc1ccc(N2C(=O)C3C(C2=O)C(C(=O)c2ccccc2)N2CCCC32)cc1` (stereo unspecified), the inhibition is 19.2% (inactive).

`CCOC(=O)N/N=C/c1cn(Cc2ccccc2Cl)c2ccccc12`: the inhibition was 20.2% (inactive).

As to `Cc1cc(O)ccc1-c1cnc2ccccc2n1`, the inhibition was 99.9% (active).

On to `CNC(=O)c1sc(Nc2ccc(OCc3ccccc3)cc2)nc1C`, for which the inhibition was 43.2% (inactive).

In the case of `O=C(N/N=C/c1c[nH]c2ccccc12)c1cc2ccccc2o1`, the inhibition is 51.6% (active).

Take `Cc1ccc(NC(=O)OCc2cncs2)cc1`: the inhibition is 70.8% (active).

As to `Cc1ccc(S(=O)(=O)Nc2ccc3ncccc3c2)cc1`, the inhibition is -8.08% (inactive).

As to `O=S(=O)(Cc1noc(-c2ccc(OC(F)(F)F)cc2)n1)c1ccc(F)cc1`, the inhibition is 60.4% (inactive).

For `Cc1ccc2c(cnn2C(=O)CCC(=O)NC2CCCC2)c1`, the inhibition is 1.95% (inactive).

For the molecule `N#Cc1ccccc1NC(=O)c1ccc2c(c1)OCO2`, the inhibition is 22.7% (inactive).

With `COC(=O)c1c(NC(=O)CCCC(=O)O)sc2c1CCCCC2`, the inhibition was -0.986% (inactive).

`O=C(NCCc1ccccc1)Oc1ccc(Cl)cc1`: the inhibition is 62.7% (active).

For the molecule `Cc1cs/c(=N\N=C\c2ccc(O)cc2)n1Cc1ccco1`, the inhibition is 0% (active).

Regarding `CCn1c(SCC(=O)Nc2ccc3c(c2)OCCO3)nnc1C(C)C`, the inhibition is 23.4% (inactive).

With `O=C(c1cc(-c2ccc(O)cc2)on1)N1CCCc2ccccc21`, the inhibition is 91.2% (active).

As to `O=C(Nc1ccc2c(c1)OCCO2)c1cnccn1`, the inhibition is 42.2% (inactive).

In the case of `CCS(=O)(=O)c1cc([N+](=O)[O-])c(Sc2ccccc2N)s1`, the inhibition is 101% (active).

For the molecule `COc1ccc(NC(=O)C(C)N2c3cccc4cccc(c34)S2(=O)=O)c(OC)c1` (stereo unspecified), the inhibition is -11.7% (inactive).

Take `CCN(C(=O)CSc1ncn[nH]1)c1cccc2ccccc12`: the inhibition was 9.31% (inactive).

Consider `COc1ccccc1-n1cnc2cc(NS(=O)(=O)c3ccccc3)ccc21`, for which the inhibition was 60.3% (active).

As to `COc1cc(/C=C2\CCCc3c2nc2ccccc2c3C(=O)O)cc(Cl)c1O`, the inhibition is -3.8% (inactive).

Regarding `COc1ccccc1OCc1ccc(C(=O)N2CCN(C)CC2)o1`, the inhibition is 10.1% (inactive).

`COc1ccc(C)cc1N(C(=O)Cn1nnc(-c2ccc(C)o2)n1)C(C(=O)NC1CCCC1)c1ccncc1` (stereo unspecified): the inhibition was -2.11% (inactive).

Take `O=C1c2ccccc2C(Nc2ccc3c(c2)OCCO3)N1Cc1ccco1` (stereo unspecified): the inhibition was 75.3% (active).

On to `COc1ccccc1NC(=O)c1ccc(N2CC3CC(C2)c2cccc(=O)n2C3)c(NC(=O)c2cccnc2)c1` (stereo unspecified), for which the inhibition is 7.14% (inactive).

`N#Cc1c(-c2ccccc2)c(-c2ccccc2)n[nH]c1=O`: the inhibition is -6.49% (inactive).

As for `CCn1c(SCC(=O)NC2CC2)nnc1-c1ccccn1`, the inhibition is -11.7% (inactive).

Consider `O=C(Cn1c(=O)sc2ccccc21)Nc1nc2c(s1)CCCC2`, for which the inhibition was 22.4% (inactive).

With `O=C(CSc1ncnc2c1oc1ccccc12)NC1CCCC1`, the inhibition was -5.84% (inactive).

Turning to `CC(=O)N1CCN(CC(=O)Nc2ccc(SC(F)F)cc2)CC1`, the inhibition was -12.2% (inactive).

Regarding `Nc1nc(SC23CC4CC(CC(C4)C2)C3)ns1`, the inhibition was 1.53% (inactive).

As for `COc1ccc([N+](=O)[O-])cc1C1NN=C(c2cccc3ccccc23)S1` (stereo unspecified), the inhibition was -12.5% (inactive).

With `Cc1ccccc1NC(=O)c1cc(S(=O)(=O)Nc2cccc(C(=O)O)c2)ccc1Cl`, the inhibition was 24.3% (inactive).

Regarding `Cc1ccc(C(=O)NCCc2nnc(SCC(=O)Nc3cccc(C(=O)O)c3)n2C)cc1`, the inhibition was -4.17% (inactive).

As for `CCOC(=O)C1CCCN(S(=O)(=O)c2ccc(-n3cnnn3)c(C)c2)C1` (stereo unspecified), the inhibition was -3% (inactive).

Take `COC(=O)C1=CN(Cc2ccc(OC)cc2)C=C(C(=O)OC)C1c1ccc(O)c(OC)c1`: the inhibition is -14.4% (inactive).

`COC(=O)c1ccc(CSc2nncn2C)cc1`: the inhibition was 177% (active).

As to `COc1ccc(/C(C)=N\NC(=O)c2ccc(-c3ccccc3)cc2)c(F)c1`, the inhibition was 2.19% (inactive).

As for `O=C(N/N=C/c1ccc(O)cc1)/C(=C/c1ccc([N+](=O)[O-])cc1)NC(=O)c1ccccc1`, the inhibition was 3.28% (inactive).

`CC(C)[C@H](NC(=O)N1CCn2c1nc1ccccc12)C(=O)NC1CC1`: the inhibition is 25.9% (inactive).

`Cc1cccc(C)c1OCCN1CCOCC1`: the inhibition is 1.56% (inactive).

For the molecule `COc1cccc(CN(C)C(=O)CC23CC4CC(CC(C4)C2)C3)c1OC`, the inhibition was -11.5% (inactive).

`COc1cccc(N(CC(=O)NC2CCCC2)C(=O)Cn2nnc(-c3ccc(C)o3)n2)c1`: the inhibition was 5.05% (inactive).

For `COc1cc(NC(=O)CCNC(=O)Cn2ccc3ccccc3c2=O)cc(OC)c1OC`, the inhibition is 11.7% (inactive).

As to `O=C(O)CCC(=O)Nc1ccc(OCC2CCCO2)cc1` (stereo unspecified), the inhibition is 4.1% (inactive).

On to `C=CCOC(=O)C1=C(C)NC(C)=C(C(=O)OCC=C)C1c1cccs1`, for which the inhibition is 86.3% (active).

As to `c1ccc2[nH]c(-c3nc4ccccc4[nH]3)nc2c1`, the inhibition was 107% (active).

Take `Cc1cc(=O)oc2c(C)c(OCC(=O)NCCc3ccc(S(N)(=O)=O)cc3)ccc12`: the inhibition is -5.85% (inactive).

Regarding `COc1cc(C(=O)OC2CCOC2=O)c([N+](=O)[O-])cc1OC` (stereo unspecified), the inhibition is -8.09% (inactive).

As for `CCOC(=O)N1CCN(S(=O)(=O)c2ccc(Br)cc2)CC1`, the inhibition was 9.83% (inactive).

On to `CN(C(=O)COc1ccccc1)c1nnc(-c2ccncc2)s1`, for which the inhibition is 3.11% (inactive).

Regarding `CC(=O)c1ccc(S(=O)(=O)N2CCC3(CC2)OCCO3)cc1`, the inhibition is -3.96% (inactive).

Regarding `C=CCN(c1ccc(C(=O)Nc2cc(C)cc(C)c2)cc1)S(C)(=O)=O`, the inhibition is 1.49% (inactive).

As for `COc1cc(OC)c(NS(=O)(=O)c2cn(C)cn2)cc1Cl`, the inhibition is 11.1% (inactive).

As for `CCn1cc(CN2CCC(n3nccc3NC(=O)CCCc3ccccc3)CC2)c(C)n1`, the inhibition was -4.01% (inactive).

With `CC(C)(COC(=O)Nc1ccccc1)COC(=O)Nc1ccccc1`, the inhibition is 35.2% (inactive).

On to `O=C(COC(=O)c1ccccc1)Nc1ccccc1Sc1ccccc1`, for which the inhibition is -9.76% (inactive).

`CCOc1cc2[nH]c(=S)n(Cc3ccc(C(=O)N4CCN(C)CC4)cc3)c(=O)c2cc1OCC`: the inhibition is 6.6% (inactive).

Regarding `Cc1ccc(S(=O)(=O)Nc2nc3ccccc3s2)cc1[N+](=O)[O-]`, the inhibition is -15.3% (inactive).

As for `CCOc1ccc(N(CC(=O)Nc2ccccc2F)S(=O)(=O)c2c(C)[nH]c(=O)[nH]c2=O)cc1`, the inhibition was -4.99% (inactive).

Turning to `CS(=O)(=O)c1ccc2nc(NC(=O)c3ccc(N4CCCC4=O)cc3)sc2c1`, the inhibition was 8.48% (inactive).

On to `C[C@H]1[C@H]2c3nc4ccccc4n3C[C@H]1ON2C1CCCCC1`, for which the inhibition was -7.22% (inactive).

On to `O=C(Nc1ccccc1C(=O)O)c1ccc(N2C(=O)C3CC=CCC3C2=O)cc1` (stereo unspecified), for which the inhibition is 21.8% (inactive).

Take `CC(C)N(C(=O)Cn1cc(S(=O)(=O)CC(=O)N2CCOCC2)c2ccccc21)C(C)C`: the inhibition was -3.05% (inactive).

For `COc1ccc(-c2csc3nc(-c4ccccc4F)oc(=O)c23)cc1OC`, the inhibition is 1.32% (inactive).

Turning to `CCCCOC(=O)Nc1nnc(CC(=O)NCc2ccccc2)s1`, the inhibition is -13.9% (inactive).

For `Cc1ccc(S(=O)(=O)Nc2nc(N)n(-c3ccccc3)n2)cc1`, the inhibition is -9.63% (inactive).

On to `COc1ccccc1C1CCN(C(=S)Nc2ccc(Br)cc2)CC1`, for which the inhibition is 47.5% (active).

In the case of `CC(=O)c1cccc(NC(=O)CN2C(=O)c3cccnc3Oc3ccc(Cl)cc32)c1`, the inhibition is 1.59% (inactive).

`COc1ccc(CNC(=O)C2CCN(S(=O)(=O)c3ccc(SC)cc3)CC2)cc1`: the inhibition is -9.94% (inactive).

For `CN(CC(=O)Nc1ccccc1F)CC(=O)Nc1ccccc1Br`, the inhibition was 13% (inactive).

With `Cc1cnc(NC(=O)C2CCCC2)s1`, the inhibition is 28.6% (inactive).

As for `Clc1ccc(C[n+]2cc(-c3ccccc3)n3c2CCC3)cc1`, the inhibition was 12.3% (inactive).

Take `COc1ccc(C(=O)NC2CC2)cc1OC1CCN(Cc2cnn(C)c2)CC1`: the inhibition was 14.2% (inactive).

In the case of `CCOC(=O)C1CCN(S(=O)(=O)c2c(C)noc2C)CC1`, the inhibition is 30.7% (inactive).

Regarding `COc1ccc(N(CCC#N)S(=O)(=O)c2ccc(Cl)cc2)cc1`, the inhibition is 42.6% (active).

`c1ccc(-c2ccc(OCCN3CCOCC3)cc2)cc1`: the inhibition was 86.3% (active).

Consider `COCc1ccc(CN2CCC(Oc3ccc(C(=O)NCc4ccccn4)cc3)CC2)o1`, for which the inhibition was -9.34% (inactive).

Turning to `O=C(Cc1ccc(F)cc1)N/N=C/c1ccc2c(c1)OCO2`, the inhibition is 42.2% (inactive).

As to `COCC1CCN(C(=O)CCc2nnc(C3(c4ccc(Cl)cc4)CCC3)o2)C1` (stereo unspecified), the inhibition was 59.4% (active).

On to `COc1ccc(-n2cnnc2SCC(=O)Nc2cccc(S(N)(=O)=O)c2)cc1`, for which the inhibition was -21.7% (inactive).

Turning to `Cc1nonc1C1CCCN1C(=O)c1cc(COc2cccc(C(F)(F)F)c2)on1` (stereo unspecified), the inhibition is 23.7% (inactive).
